In all, about 1,900 compounds went through this assay and about 85 (4%) were called active. Cut-off read from the data, not from the text of the source: active = inhibition above about 40%; inactive = the rest. A selection follows.
The compounds below were run against 72 kDa type IV collagenase (Homo sapiens) (UniProt P08253) (assay: MMP-2 enzyme inhibition, confirmation, counter-screen for RPN11 inhibitor project, biochemical, fluorescence, single concentration (AID 602330;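 note: human MMP-2 activated beforehand with APMA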)). Conditions: recombinant MMP-2, FRET peptide cleavage fluorescence; at 20 µM; active compounds read high.
Sequence of 72 kDa type IV collagenase (Homo sapiens) (P08253 whole entry, looked up): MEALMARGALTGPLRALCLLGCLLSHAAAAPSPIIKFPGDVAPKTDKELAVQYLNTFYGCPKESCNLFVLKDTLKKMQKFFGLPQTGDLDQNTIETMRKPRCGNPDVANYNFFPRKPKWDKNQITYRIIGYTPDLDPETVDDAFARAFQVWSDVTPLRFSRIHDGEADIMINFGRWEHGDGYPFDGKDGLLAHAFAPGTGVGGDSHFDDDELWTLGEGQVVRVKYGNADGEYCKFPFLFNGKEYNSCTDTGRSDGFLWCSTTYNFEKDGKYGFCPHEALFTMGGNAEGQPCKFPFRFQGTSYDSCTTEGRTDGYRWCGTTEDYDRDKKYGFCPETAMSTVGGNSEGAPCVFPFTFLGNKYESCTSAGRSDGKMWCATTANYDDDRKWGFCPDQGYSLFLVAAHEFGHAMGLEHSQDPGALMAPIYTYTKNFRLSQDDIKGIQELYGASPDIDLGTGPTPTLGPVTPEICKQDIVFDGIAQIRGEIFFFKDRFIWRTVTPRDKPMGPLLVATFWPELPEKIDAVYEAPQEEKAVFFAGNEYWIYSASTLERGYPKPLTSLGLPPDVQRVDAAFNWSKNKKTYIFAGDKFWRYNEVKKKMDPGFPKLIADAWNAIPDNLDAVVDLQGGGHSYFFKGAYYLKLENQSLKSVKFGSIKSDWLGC
For `Cc1c(NC(=O)CSc2cccc3cccnc23)c(=O)n(-c2ccccc2)n1C`, the inhibition was -0.79% (inactive). With `C=CCn1c(=S)[nH]c2scc(-c3ccco3)c2c1=O` the inhibition was 40.5% (active). `Cc1cc(/C=N/Nc2ccc([N+](=O)[O-])cn2)c(C)n1-c1cccc(C(=O)O)c1` was tested, and the inhibition was -54.4% (inactive). In the case of `CC(=O)Nc1ccccc1Sc1ccc2c3c(cccc13)C(=O)N(c1ccc(C)cc1)C2=O`, the inhibition is reported as -23% (inactive). For `Cc1nc2ccccc2n1C(=O)N1CCOCC1`, the inhibition was -8.73% (inactive). `Cc1ccc2cc(C#N)c(NCCNC(=S)NCCCN3CCOCC3)nc2c1` was tested, and the inhibition was -15% (inactive). `Cc1cccc(OCc2nnc(SCc3nc4cc(C(F)(F)F)ccc4c(=O)[nH]3)o2)c1` was tested, and the inhibition was 18.2% (inactive). `COC1=C/C(=C/c2c(N)n3nc(CC(=O)N4CCOCC4)sc3nc2=O)C=CC1=O` was tested, and the inhibition was 12% (inactive). `CCOc1ccc(-n2c(O)c(/C=N/c3ccnn3Cc3ccncc3)c3ccccc3c2=O)cc1` was tested, and the inhibition was 1.46% (inactive). With `CCOC(=O)N1CCC(NC(=O)C(NS(=O)(=O)c2ccc3c(c2)CCN3C(=O)CC)C(C)C)CC1` (configuration not stated) the inhibition was -20.7% (inactive). For `CCCCCCCCCCOC(=O)Cn1c(COc2cccc(OC)c2)[n+](C)c2ccccc21`, the inhibition was -10.1% (inactive). For `CCc1ccc(-c2cc(C(=O)NCc3ccco3)c3ccccc3n2)s1`, the inhibition was -10.6% (inactive). With `CCOc1cc(/C=C2\SC(N3CCCCC3)=NC2=O)ccc1O` the inhibition was -18.1% (inactive). For `CCCS(=O)(=O)N1CCCC(C(=O)NCc2ccco2)C1` (configuration not stated), the inhibition was -7.67% (inactive). `COc1cc(/C=C2/SC(=S)N(Cc3ccccc3)C2=O)cc(OC)c1O` was tested, and the inhibition was -7.17% (inactive). In the case of `CC1CCN(c2ccc3c(c2)S(=O)(=O)c2cc(C(=O)O)ccc2C3=O)CC1`, the inhibition is reported as -51.3% (inactive). In the case of `COc1cccc(-c2nn(-c3ccccc3)cc2/C=C(\C#N)C(=O)NCCCn2ccnc2)c1`, the inhibition is reported as -13.9% (inactive). `C=CCn1c(SCC(=O)NCc2ccccc2)nnc1-c1cc(Br)ccc1O` was tested, and the inhibition was -13% (inactive). For `Nc1nonc1-n1nnc(C(=O)N/N=C/c2cc(Br)ccc2O)c1CSC1=NCCS1`, the inhibition was -8.38% (inactive). `CCN1CCN(c2cc3nc(C)n(Cc4ccccc4)c(=O)c3cc2NC(=O)c2ccccc2F)CC1` was tested, and the inhibition was -12.5% (inactive). With `CC(=O)/C(=N\Nc1ccc(Cl)cc1Cl)Sc1cccc2cccnc12` the inhibition was -27.9% (inactive). `CSC1=N/C(=C\C=C\c2cccs2)C(=O)S1` was tested, and the inhibition was 10% (inactive).

Source: PubChem BioAssay AID602330 (Sanford-Burnham Center for Chemical Genomics, 2012)
